Reference: ChEMBL document CHEMBL1961873, “Compounds: GSK PKIS; Assays: Nanosyn kinase panel” (2012)

What was measured:
[1] = target: T1, Inhibitor of nuclear factor kappa-B kinase subunit epsilon (Homo sapiens) (UniProt Q14164); settings: at 1 µM;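 also: reported values are averaged percent inhibition figures against human IKKε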
T1 sequence (whole entry): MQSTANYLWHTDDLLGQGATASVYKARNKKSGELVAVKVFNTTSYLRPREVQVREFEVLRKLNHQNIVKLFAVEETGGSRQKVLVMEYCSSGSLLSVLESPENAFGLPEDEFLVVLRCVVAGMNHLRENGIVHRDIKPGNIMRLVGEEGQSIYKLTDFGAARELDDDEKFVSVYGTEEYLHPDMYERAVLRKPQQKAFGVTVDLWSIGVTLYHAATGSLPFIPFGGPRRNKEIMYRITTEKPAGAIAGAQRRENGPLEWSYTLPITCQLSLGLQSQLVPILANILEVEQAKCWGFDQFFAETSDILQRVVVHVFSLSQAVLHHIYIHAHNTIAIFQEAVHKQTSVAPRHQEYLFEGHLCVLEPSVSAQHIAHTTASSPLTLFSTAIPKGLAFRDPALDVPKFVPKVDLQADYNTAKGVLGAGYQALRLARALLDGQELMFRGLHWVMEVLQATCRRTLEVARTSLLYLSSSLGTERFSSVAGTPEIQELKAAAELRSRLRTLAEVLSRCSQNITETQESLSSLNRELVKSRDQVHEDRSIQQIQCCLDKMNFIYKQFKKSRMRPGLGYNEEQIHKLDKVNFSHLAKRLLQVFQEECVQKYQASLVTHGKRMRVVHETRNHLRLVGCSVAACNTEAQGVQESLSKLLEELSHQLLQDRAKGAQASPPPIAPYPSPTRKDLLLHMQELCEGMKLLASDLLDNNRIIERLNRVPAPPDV

[2] = target: T2, Serine/threonine-protein kinase Nek1 (Homo sapiens) (UniProt Q96PY6); settings: at 0.1 µM
T2 sequence (whole entry): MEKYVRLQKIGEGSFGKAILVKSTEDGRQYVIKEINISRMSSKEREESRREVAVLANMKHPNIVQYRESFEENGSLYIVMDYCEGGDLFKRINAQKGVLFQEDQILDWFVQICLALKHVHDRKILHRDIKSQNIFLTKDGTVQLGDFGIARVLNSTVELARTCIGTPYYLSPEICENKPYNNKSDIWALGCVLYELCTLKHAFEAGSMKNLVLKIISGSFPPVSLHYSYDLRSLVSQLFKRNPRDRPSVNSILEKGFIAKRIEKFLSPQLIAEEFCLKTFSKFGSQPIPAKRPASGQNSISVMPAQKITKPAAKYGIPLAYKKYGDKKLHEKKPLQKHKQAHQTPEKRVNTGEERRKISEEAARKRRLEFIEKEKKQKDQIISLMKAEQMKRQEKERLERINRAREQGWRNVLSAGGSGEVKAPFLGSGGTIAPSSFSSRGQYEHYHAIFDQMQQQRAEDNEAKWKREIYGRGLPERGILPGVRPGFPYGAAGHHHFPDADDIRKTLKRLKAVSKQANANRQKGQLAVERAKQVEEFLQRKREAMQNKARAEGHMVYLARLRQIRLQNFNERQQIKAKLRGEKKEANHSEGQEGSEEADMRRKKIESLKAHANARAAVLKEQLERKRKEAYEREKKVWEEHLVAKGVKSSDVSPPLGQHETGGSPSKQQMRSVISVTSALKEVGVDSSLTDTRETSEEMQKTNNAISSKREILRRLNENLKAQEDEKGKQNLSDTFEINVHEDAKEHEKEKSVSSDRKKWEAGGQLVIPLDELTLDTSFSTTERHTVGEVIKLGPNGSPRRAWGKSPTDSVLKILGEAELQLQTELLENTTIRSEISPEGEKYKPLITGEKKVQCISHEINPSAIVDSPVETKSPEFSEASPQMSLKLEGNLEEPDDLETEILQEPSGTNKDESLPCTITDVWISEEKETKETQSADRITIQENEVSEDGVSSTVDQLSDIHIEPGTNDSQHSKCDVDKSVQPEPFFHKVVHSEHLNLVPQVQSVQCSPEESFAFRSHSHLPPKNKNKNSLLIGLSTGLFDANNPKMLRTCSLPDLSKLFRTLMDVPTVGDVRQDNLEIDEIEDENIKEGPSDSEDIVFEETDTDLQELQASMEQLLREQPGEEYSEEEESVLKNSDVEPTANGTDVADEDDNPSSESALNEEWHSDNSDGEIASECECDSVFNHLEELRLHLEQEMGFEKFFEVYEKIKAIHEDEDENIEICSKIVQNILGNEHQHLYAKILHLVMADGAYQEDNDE

[3] = target: T2, Serine/threonine-protein kinase Nek1 (Homo sapiens); settings: at 1 µM
[4] = target: T3, Serine/threonine-protein kinase Nek2 (Homo sapiens) (UniProt P51955); settings: at 0.1 µM
T3 sequence (whole entry): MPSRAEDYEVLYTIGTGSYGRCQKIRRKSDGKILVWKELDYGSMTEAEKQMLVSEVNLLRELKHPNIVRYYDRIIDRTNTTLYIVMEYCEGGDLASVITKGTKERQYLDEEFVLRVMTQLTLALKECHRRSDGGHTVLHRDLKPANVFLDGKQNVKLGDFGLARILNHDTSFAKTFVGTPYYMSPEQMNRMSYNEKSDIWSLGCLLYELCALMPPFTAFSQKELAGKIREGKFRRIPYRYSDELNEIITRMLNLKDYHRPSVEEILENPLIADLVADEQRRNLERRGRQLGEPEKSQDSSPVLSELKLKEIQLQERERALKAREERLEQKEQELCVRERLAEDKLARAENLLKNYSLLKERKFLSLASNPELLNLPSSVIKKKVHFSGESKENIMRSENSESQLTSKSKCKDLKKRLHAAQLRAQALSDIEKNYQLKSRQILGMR

[5] = target: T3, Serine/threonine-protein kinase Nek2 (Homo sapiens); settings: at 1 µM
[6] = target: Serine/threonine-protein kinase Nek6 (Homo sapiens) (UniProt Q9HC98); settings: at 0.1 µM
Chain of Serine/threonine-protein kinase Nek6 (Homo sapiens) (Q9HC98 whole entry): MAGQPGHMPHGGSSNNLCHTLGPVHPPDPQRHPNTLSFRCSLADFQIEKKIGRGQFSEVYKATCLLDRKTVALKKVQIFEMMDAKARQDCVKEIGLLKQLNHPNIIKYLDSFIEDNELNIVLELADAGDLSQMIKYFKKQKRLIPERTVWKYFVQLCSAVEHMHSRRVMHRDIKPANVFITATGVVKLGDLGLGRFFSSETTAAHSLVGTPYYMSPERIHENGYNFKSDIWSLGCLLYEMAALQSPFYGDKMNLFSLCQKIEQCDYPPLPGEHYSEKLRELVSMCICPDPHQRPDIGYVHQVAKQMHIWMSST

[7] = target: Serine/threonine-protein kinase Nek6 (Homo sapiens) (UniProt Q9HC98); settings: at 1 µM
[8] = target: Serine/threonine-protein kinase Nek7 (Homo sapiens) (UniProt Q8TDX7); settings: at 0.1 µM
Chain of Serine/threonine-protein kinase Nek7 (Homo sapiens) (Q8TDX7 whole entry, looked up): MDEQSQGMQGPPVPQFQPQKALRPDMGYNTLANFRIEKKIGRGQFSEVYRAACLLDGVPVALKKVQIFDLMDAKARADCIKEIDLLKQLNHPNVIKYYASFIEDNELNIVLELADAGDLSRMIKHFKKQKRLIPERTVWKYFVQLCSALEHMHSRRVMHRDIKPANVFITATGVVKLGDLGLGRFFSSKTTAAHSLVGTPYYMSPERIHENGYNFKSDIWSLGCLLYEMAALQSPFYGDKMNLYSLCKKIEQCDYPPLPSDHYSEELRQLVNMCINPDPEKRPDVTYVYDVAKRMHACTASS

[9] = target: Serine/threonine-protein kinase Nek7 (Homo sapiens) (UniProt Q8TDX7); settings: at 1 µM
[10] = target: T4, Serine/threonine-protein kinase Nek9 (Homo sapiens) (UniProt Q8TD19); settings: at 0.1 µM;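 also: reported value is the mean percent inhibition of NEK9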
T4 sequence (whole entry): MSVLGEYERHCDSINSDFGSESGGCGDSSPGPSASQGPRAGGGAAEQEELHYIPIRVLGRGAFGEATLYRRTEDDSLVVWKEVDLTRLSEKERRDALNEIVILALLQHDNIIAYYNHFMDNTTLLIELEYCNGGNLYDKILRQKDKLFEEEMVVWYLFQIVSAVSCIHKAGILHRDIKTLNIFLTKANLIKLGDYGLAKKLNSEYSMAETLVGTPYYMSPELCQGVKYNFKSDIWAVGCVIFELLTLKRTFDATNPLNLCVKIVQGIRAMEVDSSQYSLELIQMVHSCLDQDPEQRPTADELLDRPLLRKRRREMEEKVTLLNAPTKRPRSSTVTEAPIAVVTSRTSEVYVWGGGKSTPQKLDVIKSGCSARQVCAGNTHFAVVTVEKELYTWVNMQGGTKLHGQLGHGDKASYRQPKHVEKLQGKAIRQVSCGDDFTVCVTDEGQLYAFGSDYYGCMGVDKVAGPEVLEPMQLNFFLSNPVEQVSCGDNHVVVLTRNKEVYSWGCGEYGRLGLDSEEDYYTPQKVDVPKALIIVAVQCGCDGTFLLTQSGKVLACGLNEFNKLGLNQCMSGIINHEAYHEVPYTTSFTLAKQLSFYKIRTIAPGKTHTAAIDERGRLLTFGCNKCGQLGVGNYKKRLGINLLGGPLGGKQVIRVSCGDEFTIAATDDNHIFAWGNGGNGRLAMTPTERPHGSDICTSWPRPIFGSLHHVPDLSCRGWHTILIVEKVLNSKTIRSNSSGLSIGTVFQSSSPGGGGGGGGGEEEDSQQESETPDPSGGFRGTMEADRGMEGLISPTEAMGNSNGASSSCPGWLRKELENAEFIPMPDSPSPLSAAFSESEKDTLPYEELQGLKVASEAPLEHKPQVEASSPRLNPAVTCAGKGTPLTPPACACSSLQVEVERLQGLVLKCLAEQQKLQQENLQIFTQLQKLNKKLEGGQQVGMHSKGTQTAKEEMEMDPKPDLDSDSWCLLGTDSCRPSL

**Q.** Which inhibition [1] does the source give for `CN1CCC(C(=O)Nc2n[nH]c3nnc(-c4ccccc4)cc23)CC1` here?
**A.** Its inhibition is 6.54%.

**Q.** And the inhibition [2]?
**A.** The inhibition was 2.01%.

**Q.** And the inhibition [3]?
**A.** Its inhibition is 4.86%.

**Q.** What about the inhibition [4] of the same molecule?
**A.** The inhibition was 5.31%.

**Q.** And the inhibition [5]?
**A.** Its inhibition is 4.22%.

**Q.** What about the inhibition [6] of the same molecule?
**A.** The inhibition was 2.59%.

**Q.** What about the inhibition [7] of the same molecule?
**A.** The inhibition was 0.5%.

**Q.** And the inhibition [8]?
**A.** Its inhibition is 5.74%.

**Q.** What about the inhibition [9] of the same molecule?
**A.** Its inhibition is 4.97%.

**Q.** And the inhibition [10]?
**A.** The inhibition was 12.7%.
